Consider 4 compounds from PubChem BioAssay.

Calls of active or inactive are those of the source. Unless noted, no rule for the calls is given here.

Assay [1] concerns Wnt5a (protein binding on small-molecule microarray). Description: small molecules binding Wnt5a protein – biophysical, small-molecule microarray, 635/667 nm fluorescence, primary screen (AID 1142).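 Also: fluorescence read at 667 nm with signal to noise per printed feature.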 To be noted: 635 nm fluorescence, higher = more signal.
Assay [2] in a line: ATP-based viability of Huh7 replicon cells – cell-based, CellTiter-Glo luminescence, basal, 48 h, cytotoxicity control for HCV replication inhibitor project, primary screen (AID 1143).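 Also: Huh7 hepatoma cells carrying a hepatitis C replication reporter with no stimulus; test concentration not given here.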 The conditions noted are these: higher = more signal, called active from +8 up or from −8 down.
Assay [3] in a line: Pseudomonas biofilm growth suppression – PAO1 strain, BacTiter-Glo luminescence, LB-PBS, primary screen (AID 1144). The conditions noted are these: P. aeruginosa PAO1 biofilm, 12 h, higher = more signal.
A short description of assay [4]: basal CRE-LacZ reporter activity in PC12 – cell-based, unstimulated, primary screen (AID 1145). To be noted: no forskolin, luminescence, 4.5 h, higher = more signal, called active from +8 up or from −8 down.
Assay [5] is described as follows: forskolin-driven CRE-LacZ activity in PC12 – cell-based, CRE-LacZ reporter, forskolin-stimulated, primary screen (AID 1146).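 Also: PC12 cells with 6xCRE LacZ reporter stimulated by forskolin 10 µM; beta-galactosidase reporter signal reflecting CREB driven transcription.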 To be noted: luminescence, 4.5 h, higher = more signal, called active from +8 up or from −8 down.
Assay [6] has as its target Streptavidin (Streptomyces avidinii) (UniProt P22629). Kind of assay: compounds binding control protein streptavidin – biophysical, small-molecule microarray, 635/667 nm fluorescence, artefact control for SMM compound annotation, primary screen (AID 1147).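 Also: signal reflects streptavidin binding to arrayed compounds as a control protein.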 The conditions noted are these: higher = more signal.
The nature of assay [7]: probe aInhba binding on compound microarray – biochemical, small-molecule microarray, 635/667 nm fluorescence, primary screen (AID 1148).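 Also: score merges 667nm spot fluorescence with signal-to-noise for antibody binding to printed compounds.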 To be noted: higher = more signal.
The target in assay [8] is Torsin-1A (Homo sapiens) (UniProt O14656). Kind of assay: TOR1A wild-type binding on microarray – cell lysate, small-molecule microarray, lysate, 635/667 nm, primary screen (AID 1149). To be noted: COS7 hTOR1A-WT lysate, 635 nm fluorescence, higher = more signal.
Chain of Torsin-1A (Homo sapiens) (O14656 whole entry, looked up): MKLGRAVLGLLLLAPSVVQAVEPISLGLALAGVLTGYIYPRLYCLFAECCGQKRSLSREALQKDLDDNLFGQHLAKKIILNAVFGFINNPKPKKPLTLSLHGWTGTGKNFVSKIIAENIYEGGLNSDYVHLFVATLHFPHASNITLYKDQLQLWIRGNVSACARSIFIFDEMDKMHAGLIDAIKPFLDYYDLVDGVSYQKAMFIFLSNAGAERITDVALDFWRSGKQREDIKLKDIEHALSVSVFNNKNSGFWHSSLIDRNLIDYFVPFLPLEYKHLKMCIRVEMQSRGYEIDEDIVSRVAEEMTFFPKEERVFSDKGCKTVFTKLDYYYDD
The target is the same in assay [9]. Kind of assay: torsin A mutant lysate binding on microarrays – cell lysate, small-molecule microarray, COS7 lysate, 635/667 nm fluorescence, primary screen (AID 1150).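 Also: score pools 667 nm emission and signal to noise measuring lysate protein binding.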 The conditions noted are these: COS7 hTOR1A mutant lysate, 635 nm fluorescence, higher = more signal.
The test system of assay [10] is Sonic hedgehog protein (Shh). Kind of assay: Sonic hedgehog microarray binding compounds – biochemical, small-molecule microarray, 635/667 nm fluorescence, primary screen (AID 1151).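 Also: Shh protein binding to compounds spotted on small-molecule microarray slides; score combines spot fluorescence intensity with signal-to-noise across triplicate slides.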 The conditions noted are these: 635 nm fluorescence, higher = more signal.
Assay [11] is described as follows: optical density shifts of acrAB sulA E. coli – strain DRC41, OD650, 48 h, E. coli filamentation inducer project, primary screen (AID 1152).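 Also: E. coli MC1000 strain DRC41 lacking acrAB efflux pump and sulA.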 The conditions noted are these: higher = more signal, called active from +8 up or from −8 down.
The nature of assay [12]: probe aLefty1 binding on compound microarray – biochemical, small-molecule microarray, 635/667 nm fluorescence, primary screen (AID 1153).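 Also: score merges spot fluorescence with signal-to-noise ratio from the scanned slide images.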 To be noted: higher = more signal.
A short description of assay [13]: plasmodial surface anion channel blockers, osmotic lysis – cell-based, P. falciparum Indochina, OD700, 1 h, primary screen (AID 1154). The conditions noted are these: P. falciparum Indochina infected RBC osmotic lysis, higher = more signal, called active from +8 up or from −8 down.
A short description of assay [14]: plasmodial surface anion channel blockers, osmotic lysis – cell-based, P. falciparum Indochina, OD700, 2 h, primary screen (AID 1155).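 Also: lysis reports solute entry through the parasite surface anion channel PSAC.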 To be noted: P. falciparum Indochina infected erythrocytes, higher = more signal, called active from +8 up or from −8 down.
The nature of assay [15]: changes in parasitized red cell lysis, either direction – P. falciparum Indochina, OD700, 3 h, PSAC antagonist project, primary screen (AID 1156). The conditions noted are these: P. falciparum-infected erythrocytes, osmotic lysis, higher = more signal, called active from +8 up or from −8 down.
A short description of assay [16]: plasmodial surface anion channel blockers, osmotic lysis – cell-based, P. falciparum Indochina, OD700, 18 h, primary screen (AID 1157). To be noted: P. falciparum Indochina infected erythrocytes, osmotic lysis OD700, 18 h; higher = more signal, called active from +8 up or from −8 down.
The nature of assay [17]: S6 kinase pathway phospho-S6 level changes – cell-based, A549, cytoblot, luminescence, serum-stimulated, primary screen (AID 1158).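 Also: serum-stimulated A549 lung adenocarcinoma cells; signal is phosphorylated S6 detected by cytoblot immunostaining with HRP secondary.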 To be noted: 5 h, higher = more signal.
Assay [18] addresses NADPH oxidase 2 (Homo sapiens) (UniProt P04839). Description: compounds shifting NOX2 Amplex Red fluorescence – cell-based, HEK293-NOX2, PMA-stimulated, NOX inhibitor project, primary screen (AID 1159). Also: test concentration not given here. The conditions noted are these: 45 min, higher = more signal, called active from +8 up or from −8 down.
For assay [19], the target named is NADPH oxidase 4 (Homo sapiens) (UniProt Q9NPH5). Kind of assay: compounds shifting NOX4 Amplex Red fluorescence – cell-based, HEK293-NOX4, tetracycline-induced, NOX inhibitor project, primary screen (AID 1160). The conditions noted are these: HEK293-NOX4, Amplex Red H2O2 fluorescence, 45 min; higher = more signal, called active from +8 up or from −8 down.
Chain of NADPH oxidase 4 (Homo sapiens) (Q9NPH5 whole entry, looked up): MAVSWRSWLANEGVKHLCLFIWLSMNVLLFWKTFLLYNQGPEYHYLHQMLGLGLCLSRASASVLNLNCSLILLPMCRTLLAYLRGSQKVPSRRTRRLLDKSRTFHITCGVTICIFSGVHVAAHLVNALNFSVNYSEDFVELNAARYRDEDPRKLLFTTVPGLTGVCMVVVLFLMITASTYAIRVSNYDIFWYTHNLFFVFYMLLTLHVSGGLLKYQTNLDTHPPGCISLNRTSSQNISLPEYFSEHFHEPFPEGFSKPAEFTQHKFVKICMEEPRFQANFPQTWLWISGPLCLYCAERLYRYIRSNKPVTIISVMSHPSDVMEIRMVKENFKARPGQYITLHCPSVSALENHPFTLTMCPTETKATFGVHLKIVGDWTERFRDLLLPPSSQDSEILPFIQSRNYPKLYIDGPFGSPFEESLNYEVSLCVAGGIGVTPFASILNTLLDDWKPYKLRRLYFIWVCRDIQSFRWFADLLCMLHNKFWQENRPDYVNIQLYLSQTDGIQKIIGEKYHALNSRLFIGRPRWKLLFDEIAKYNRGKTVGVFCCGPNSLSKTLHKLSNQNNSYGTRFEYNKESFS
The target in assay [20] is NADPH oxidase 5 (Homo sapiens) (UniProt Q96PH1). Kind of assay: compounds shifting NOX5 Amplex Red fluorescence – cell-based, HEK293-NOX5, NOX inhibitor project, primary screen (AID 1161). The conditions noted are these: HEK293-NOX5, ionomycin, 45 min, higher = more signal.
Chain of NADPH oxidase 5 (Homo sapiens) (Q96PH1 whole entry, looked up): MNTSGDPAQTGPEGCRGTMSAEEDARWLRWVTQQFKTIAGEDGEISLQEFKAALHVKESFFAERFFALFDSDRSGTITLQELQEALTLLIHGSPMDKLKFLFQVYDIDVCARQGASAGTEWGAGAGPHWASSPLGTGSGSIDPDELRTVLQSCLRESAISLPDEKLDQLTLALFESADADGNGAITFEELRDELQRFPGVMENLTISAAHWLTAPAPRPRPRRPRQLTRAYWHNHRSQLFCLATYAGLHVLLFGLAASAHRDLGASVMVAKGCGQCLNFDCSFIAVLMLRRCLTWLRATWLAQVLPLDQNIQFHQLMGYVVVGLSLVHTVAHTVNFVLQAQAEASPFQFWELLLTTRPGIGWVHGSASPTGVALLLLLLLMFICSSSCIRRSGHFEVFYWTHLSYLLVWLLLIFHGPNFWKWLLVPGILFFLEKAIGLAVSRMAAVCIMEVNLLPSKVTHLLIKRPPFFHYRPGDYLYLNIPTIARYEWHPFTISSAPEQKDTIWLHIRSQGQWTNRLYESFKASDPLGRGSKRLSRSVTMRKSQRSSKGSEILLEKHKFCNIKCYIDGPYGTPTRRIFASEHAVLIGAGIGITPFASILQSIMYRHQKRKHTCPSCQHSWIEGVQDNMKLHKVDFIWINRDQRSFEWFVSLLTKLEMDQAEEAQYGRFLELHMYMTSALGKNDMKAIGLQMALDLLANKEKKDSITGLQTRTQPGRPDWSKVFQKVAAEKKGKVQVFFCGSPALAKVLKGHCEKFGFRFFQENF

Chain of Streptavidin (Streptomyces avidinii) (P22629 whole entry, looked up): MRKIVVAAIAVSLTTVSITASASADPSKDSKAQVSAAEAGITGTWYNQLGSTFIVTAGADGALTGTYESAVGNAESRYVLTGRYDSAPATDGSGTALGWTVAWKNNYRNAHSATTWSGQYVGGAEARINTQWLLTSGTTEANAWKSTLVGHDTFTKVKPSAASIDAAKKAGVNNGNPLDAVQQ
Chain of NADPH oxidase 2 (Homo sapiens) (P04839 whole entry, looked up): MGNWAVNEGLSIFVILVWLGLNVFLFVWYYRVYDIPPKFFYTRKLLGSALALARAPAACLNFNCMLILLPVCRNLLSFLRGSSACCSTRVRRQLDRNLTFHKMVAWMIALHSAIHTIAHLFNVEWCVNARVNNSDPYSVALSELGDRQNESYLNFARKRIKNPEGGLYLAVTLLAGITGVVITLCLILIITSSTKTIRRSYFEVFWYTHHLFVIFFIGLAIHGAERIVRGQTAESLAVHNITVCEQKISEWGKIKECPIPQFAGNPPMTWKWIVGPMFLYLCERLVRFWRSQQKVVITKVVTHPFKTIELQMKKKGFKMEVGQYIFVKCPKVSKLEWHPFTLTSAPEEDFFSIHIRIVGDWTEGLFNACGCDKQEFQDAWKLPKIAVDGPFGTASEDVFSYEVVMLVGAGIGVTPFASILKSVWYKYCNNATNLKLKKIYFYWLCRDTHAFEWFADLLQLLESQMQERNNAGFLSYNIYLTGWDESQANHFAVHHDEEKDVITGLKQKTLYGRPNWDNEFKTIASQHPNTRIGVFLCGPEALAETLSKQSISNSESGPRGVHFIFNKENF

As for `CCOC(=O)C1=C(C(=O)OCC)N(S(=O)(=O)CC[Si](C)(C)C)[C@H](c2ccccc2)CC1`, the composite z-score was 0.263 in assay [1]; 0.955 in [6]; 0.131 in assay [7]; 0.454 in [8]; 0.476 in assay [9]; -0.424 in [10]. In assay [12], the composite z-score is 0.174. Moreover, the z-score in assay [2] is -4.45 (inactive); in assay [3], 0.338 (inactive); in [4], 0.229 (inactive); in [5] it was 0.207 (inactive); in assay [11], -0.941 (inactive); in assay [13], 1.23 (inactive). Further, the z-score in assay [14] was 0.763 (inactive); in assay [15], 0.106 (inactive); in [16], 0.19 (inactive); in assay [17], -0.405; in [18], -0.135 (inactive); in [19], 0.232 (inactive). Moreover, the z-score in assay [20] worked out at 0.134.

`C=C(COC)/C(=C/C[C@@H](OC(C)=O)c1ccccc1OCCO)c1cc(C(=O)OC)ccc1OC`: the composite z-score in assay [1] was 0.143; in assay [6] it was -0.333; in [7] it was -0.188; in [8], 0.237; in assay [9], 0.612; in assay [10] it was 0.94. The composite z-score in [12] stood at 0.0945. The z-score is -1 (inactive) in assay [2]; -0.765 (inactive) in assay [3]; 11.4 (active) in [4]; 0.323 (inactive) in [5]; 0.0999 (inactive) in assay [11]; 17.2 (active) in [13]. For the same compound, the z-score in assay [14] is 2.52 (inactive); in assay [15], 1.68 (inactive); in assay [16], 1.04 (inactive); in assay [17] it was -0.0651; in assay [18] it was 0.857 (inactive); in assay [19] it was -0.16 (inactive). For the same compound, the z-score in assay [20] was -1.46.

`COc1cccc(C[C@H]2C[C@@H](CO[Si](C(C)C)(C(C)C)C(C)C)N3C(=O)[C@@]4(C(C)=O)O[C@@]23[C@@H]2C(=O)N(C)C(=O)[C@@H]24)c1`: the composite z-score is 0.0121 in assay [1]; 0.0285 in [6]; 0.2 in [7]; 0.241 in assay [8]; 0.0185 in assay [9]; 1.3 in assay [10]. In [12], this compound displayed a composite z-score of -0.0061. In addition, the z-score is -2.38 (inactive) in assay [2]; 0.333 (inactive) in assay [3]; 0.222 (inactive) in assay [4]; -0.065 (inactive) in [5]; -0.848 (inactive) in assay [11]; 1.31 (inactive) in assay [13]. The z-score in [14] was 0.576 (inactive); in assay [15] it was -0.176 (inactive); in [16] it was 0.0375 (inactive); in assay [17], -0.669; in assay [18], -0.175 (inactive); in assay [19], 0.746 (inactive). Also, in assay [20], the z-score was 0.181.

In the case of `C=CCC(OC(C)=O)[C@@H]1[C@@H](N(Cc2ccc(-c3cccc(C(F)(F)F)c3)o2)C(=O)c2cccc3ccccc23)c2cc(OCCCO)ccc2N1C(=O)c1ccc2ccccc2c1` (stereo not given in full), the composite z-score in assay [1] is -0.12; in assay [6], -0.332; in [7], -0.118; in assay [8] it was -0.0205; in assay [9], -0.0418; in assay [10], 1.23. The compound further displayed a composite z-score in assay [12] of 0.179. The z-score in assay [2] is -1.6 (inactive); in assay [3] it was -0.924 (inactive); in assay [4] it was -0.71 (inactive); in assay [5], 0.942 (inactive); in [11] it was -0.0766 (inactive); in [13], 0.785 (inactive). Besides, the z-score in assay [14] was 0.434 (inactive); in assay [15] it was 2.22 (inactive); in assay [16] it was 0.286 (inactive); in [17], 0.813; in assay [18], -2.13 (inactive); in assay [19] it was -1.74 (inactive). Further, the z-score in assay [20] was -1.76.
